Data reported in PubChem BioAssay (Tox21).
Where “and” joins values, the source holds several entries; their conditions need not be identical. Equal values may be shown once. Inconclusive results are not listed. Entries that show only a call come without a potency. Calls of active or inactive are those of the source. Unless noted, calls follow the shape of the dose curve; as a rule, active = well fitted curve in the direction sought with a large enough effect in the repeat runs; inconclusive = weak or mixed curves; inactive = no such curve, though single readings can be large; an effect the other way counts as inactive or inconclusive.

Tests used:
[1] = qHTS assay for small molecule agonists of the p53 signaling pathway (AID 651631; calls by dose curve; also: nearly all actives have a fitted effect of over 15% in size; also: potency is read from the fitted curve at half-maximal effect)
In short: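 Read-out is beta-lactamase FRET fluorescence measured 2 h after substrate addition at room temperature, in HCT-116 cells with a p53 response element-driven reporter exposed to compounds for 16 h at 37 °C.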

[2] = qHTS assay for small molecules that induce genotoxicity in human embryonic kidney cells expressing luciferase-tagged ATAD5 (AID 651632); also: nearly all actives have a fitted effect of over 15% in size
In short: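 Test compounds were delivered by pin tool onto HEK293T reporter cells (2,000/well) expressing ATAD5 fused to luciferase. After 16 hr at 37C, 5% CO2, Amplite was added for 30 min at room temperature and luminescence was measured.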

[3] = qHTS assay for small molecule agonists of the p53 signaling pathway - cell viability (AID 651633; calls by dose curve;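 also: p53RE-bla HCT reporter cells with a stable beta-lactamase p53 reporter; series mostly up to about 83 µM; nearly all actives have a fitted effect of over 30% in size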)
In short: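 p53RE-bla cells, seeded at 4,000 per well and rested 5 h at 37 C/5% CO2, received compounds in DMSO for 16 h at 37 C. CellTiter-Glo was then added, and luminescence was read after 30 min at room temperature to gauge cytotoxicity.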

[4] = qHTS assay for small molecules that induce genotoxicity in human embryonic kidney cells expressing luciferase-tagged ATAD5 - cell viability (AID 651634; calls by dose curve; also: nearly all actives have a fitted effect of over 25% in size; also: potency is read from the fitted curve at half-maximal effect)
In short: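 Quantitative high-throughput format. HEK293T cells expressing ATAD5 fused to luciferase were plated at 2,000 cells/well and treated 15.5 hr with compound versus DMSO. Viability was determined by fluorescent live-cell protease substrate, 30 min at 37C.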

[5] = qHTS assay to test for compound auto fluorescence at 590 nm (red) in HepG2 cells (AID 720674)
In short: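 Compound auto-fluorescence is scored relative to Rose Bengal sodium, measured at 540/590 nm in live HepG2 cultures after 1 hr compound contact (37 C, 5% CO2).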

[6] = qHTS assay to test for compound auto fluorescence at 535 nm (green) in HepG2 cells (AID 720675)
[7] = qHTS assay to test for compound auto fluorescence at 460 nm (blue) in HEK293 cells (AID 720678)
In short: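 HEK293, 2,000 cells/well, 10% dialyzed FBS; attach 4-5 hr 37C; pin compound or DMSO; o/n 37C/5% CO2; fluorescence 405/460 nm; triamterene-equivalent units.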

[8] = qHTS assay to test for compound auto fluorescence at 590 nm (red) in HEK293 cells (AID 720679)
In short: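 Intensity at 540nm excitation and 590nm emission is reported as Rose Bengal sodium-equivalent autofluorescence. Measurements followed overnight exposure (37C, 5% CO2) of HEK293 cells, 2,000 per well, to 23 nL compound.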

[9] = qHTS assay to test for compound auto fluorescence at 535 nm (green) in HEK293 cells (AID 720680)
[10] = qHTS assay to test for compound auto fluorescence at 460 nm (blue) in HEK293 cell free culture (AID 720681)
In short: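 Test compounds were pinned into cell-free culture medium (DMEM with 10% FBS) and fluorescence was read directly at Ex/Em 405/460 nm. Signals were expressed as fluorescence equivalents of triamterene, with DMSO vehicle as control.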

[11] = qHTS assay to test for compound auto fluorescence at 535 nm (green) in HEK293 cell free culture (AID 720682)
In short: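 Fluorescein serves as the green reference fluorophore; each compound's intrinsic emission at 535 nm (excitation 485 nm) is reported as an equivalent amount of that dye, measured in serum-containing DMEM without cells.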

[12] = qHTS assay to test for compound auto fluorescence at 590 nm (red) in HEK293 cell free culture (AID 720683)
In short: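 Tox21 10K library compounds were pinned into cell-free DMEM with 10% FBS and fluorescence was read at excitation 540 nm. Activity is expressed as Rose Bengal sodium equivalency.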

[13] = qHTS assay to test for compound auto fluorescence at 590 nm (red) in HepG2 cell free culture (AID 720684)
In short: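 Readout: intrinsic compound fluorescence at 590 nm emission after 540 nm excitation, scaled to Rose Bengal sodium. Matrix was cell-free MEM with 10% FBS; DMSO vehicle wells served as control.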

[14] = qHTS assay to test for compound auto fluorescence at 460 nm (blue) in HepG2 cell free culture (AID 720685)
In short: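 Cell-free plates of MEM plus 10% FBS received 23 nL compound or DMSO vehicle; blue-channel (405/460 nm) intensity scored against triamterene as reference fluorophore.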

[15] = qHTS assay to test for compound auto fluorescence at 535 nm (green) in HepG2 cell free culture (AID 720686)
[16] = qHTS assay to test for compound auto fluorescence at 460 nm (blue) in HepG2 cells (AID 720687)
In short: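 Cells (2,000/well in MEM with 10% FBS) attached overnight at 37 C, then were exposed to compound or DMSO for 1 hr at 37 C, 5% CO2. Fluorescence read at Ex/Em 405/460 nm, expressed as triamterene-equivalent signal.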

[17] = molecular target: Glucocorticoid receptor (Homo sapiens) (UniProt P04150); experiment: qHTS assay to identify small molecule agonists of the glucocorticoid receptor (GR) signaling pathway (AID 720691; active = well fitted activation curve with a large enough effect in the signal ratio in the repeat runs, not every such curve was filed as active; the % refers to the signal ratio)
Chain of Glucocorticoid receptor (Homo sapiens) (P04150 whole entry, looked up): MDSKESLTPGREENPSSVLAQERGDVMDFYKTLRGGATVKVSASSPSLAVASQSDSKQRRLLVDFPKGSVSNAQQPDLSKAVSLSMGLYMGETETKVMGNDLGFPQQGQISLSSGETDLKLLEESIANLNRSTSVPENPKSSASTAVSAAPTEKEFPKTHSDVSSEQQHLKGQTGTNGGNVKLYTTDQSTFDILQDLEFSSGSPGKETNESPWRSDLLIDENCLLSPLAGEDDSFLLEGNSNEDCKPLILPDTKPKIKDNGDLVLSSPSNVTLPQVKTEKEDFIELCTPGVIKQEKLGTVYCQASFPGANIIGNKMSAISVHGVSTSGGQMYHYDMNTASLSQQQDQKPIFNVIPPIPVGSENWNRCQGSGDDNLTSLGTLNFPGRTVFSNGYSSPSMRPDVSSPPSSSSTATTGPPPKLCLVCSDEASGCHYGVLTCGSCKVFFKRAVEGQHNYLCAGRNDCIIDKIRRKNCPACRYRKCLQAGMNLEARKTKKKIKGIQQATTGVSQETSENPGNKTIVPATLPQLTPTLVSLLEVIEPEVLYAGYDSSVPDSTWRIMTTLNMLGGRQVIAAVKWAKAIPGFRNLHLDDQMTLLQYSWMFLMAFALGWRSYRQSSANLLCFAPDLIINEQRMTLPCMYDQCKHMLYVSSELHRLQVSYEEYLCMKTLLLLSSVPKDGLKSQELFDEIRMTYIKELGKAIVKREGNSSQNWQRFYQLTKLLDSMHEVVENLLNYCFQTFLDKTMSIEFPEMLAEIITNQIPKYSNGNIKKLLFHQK
In short: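 A HeLa cervical cancer line expressing GR and a glucocorticoid response element-driven beta-lactamase gene is treated with compounds for 18 h; LiveBLAzer B/G FRET substrate is then applied and fluorescence read.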

[18] = molecular target: Glucocorticoid receptor (Homo sapiens) (UniProt P04150); experiment: qHTS assay to identify small molecule antagonists of the glucocorticoid receptor (GR) signaling pathway (AID 720692; active = well fitted inhibition curve with a large enough effect in the signal ratio in the repeat runs, not every such curve was filed as active; the % refers to the signal ratio; also: potency is read from the fitted curve at half-maximal effect)
In short: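 GRE-bla HeLa line, dex-stimulated (5 nM final). Compound exposure 18 h, 37 C. Beta-lactamase FRET read after 2 h RT substrate.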

[19] = qHTS assay for small molecule disruptors of the mitochondrial membrane potential - cell viability (AID 720634; calls by dose curve;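 also: human HepG2 liver cancer cells; series mostly up to about 83 µM; nearly all actives have a fitted effect of over 20% in size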)
In short: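 Same-well counter-screen: following the MMP dye addition, CellTiter-Glo was added to 1 hr compound-treated HepG2 cells and luminescence read after 30 min at room temperature.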

[20] = qHTS assay for small molecule disruptors of the mitochondrial membrane potential (AID 720635)
In short: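 HepG2 cells (2,000/well) attached overnight at 37C, then took compound for 1 hr at 37C, 5% CO2. Mito-MPS dye was added for 30 min; fluorescence was read at 490/535 nm (monomers) and 540/590 nm (aggregates).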

Row | Compound | Potency [1] | Potency [2] | Potency [3] | Potency [4] | outcome [5] | outcome [6] | outcome [7] | outcome [8] | outcome [9] | outcome [10] | outcome [11] | outcome [12] | outcome [13] | outcome [14] | outcome [15] | outcome [16] | Potency [17] | Potency [18] | Potency [19] | Potency [20]
1 | O=C(Cl)OCCOCCOC(=O)Cl | inactive | inactive | inactive | inactive | inactive | inactive | inactive | inactive | inactive | inactive | inactive | inactive | inactive | inactive | inactive | inactive | inactive | inactive |  | 
2 | CCOP(=S)(S)OCC | inactive | inactive | inactive | inactive | inactive | inactive | inactive | inactive | inactive | inactive | inactive | inactive | inactive |  | inactive | inactive | inactive | inactive | inactive | 
3 | COC(=O)Cc1ccccc1 | inactive | inactive | inactive | inactive | inactive | inactive | inactive | inactive | inactive | inactive | inactive | inactive | inactive |  | inactive | inactive | inactive | inactive | inactive | 
4 | COc1ccc(C(O)(c2cncnc2)C2CC2)cc1 (stereo unspecified) | inactive | inactive | inactive | inactive | inactive | inactive | inactive | inactive | inactive | inactive | inactive | inactive | inactive | inactive | inactive | inactive | inactive | inactive | inactive | 
5 | O=C(O)C(F)(F)C(F)(F)C(F)(F)C(F)(F)C(F)(F)F | inactive | inactive | inactive | inactive | inactive | inactive | inactive | inactive | inactive | inactive | inactive | inactive | inactive |  | inactive | inactive | inactive | inactive | inactive | 
6 | CC(C)c1ccc(OP(=O)(Oc2ccc(C(C)C)cc2)Oc2ccc(C(C)C)cc2)cc1 | inactive | inactive | inactive | inactive | inactive | inactive | inactive | inactive | inactive | inactive | inactive | inactive | inactive | inactive | inactive | inactive | inactive |  |  | 
7 | C=CCOCC1CO1 (stereo unspecified) | inactive | inactive | inactive | inactive | inactive | inactive | inactive | inactive | inactive | inactive | inactive | inactive | inactive | inactive | inactive | inactive | inactive |  |  | 
8 | C=CCc1ccccc1O | inactive | inactive | inactive | inactive | inactive | inactive | inactive | inactive | inactive | inactive | inactive | inactive | inactive |  | inactive | inactive | inactive | inactive | inactive | 
9 | O=C=NC1CCCCC1 | inactive |  | inactive | inactive | inactive | inactive | inactive | inactive | inactive | inactive | inactive | inactive | inactive | inactive | inactive | inactive | inactive | inactive | inactive | 
10 | CC(C)(C)NCC(O)c1ccccc1Cl (stereo unspecified) | inactive | inactive | inactive | inactive | inactive | inactive | inactive | inactive | inactive | inactive | inactive | inactive | inactive | inactive | inactive | inactive | inactive | inactive | inactive | 
11 | O=C(CCl)CCl | 24.3 µM (active) |  | inactive | 63.4 µM (active) and 54.5 µM (active) | inactive | inactive | inactive | inactive | inactive | inactive | inactive | inactive | inactive | inactive | inactive | inactive | inactive | 43.6 µM (active) |  | 
12 | CC(C)(c1ccccc1)c1cc(-n2nc3ccccc3n2)c(O)c(C(C)(C)c2ccccc2)c1 | inactive | inactive | inactive | inactive | inactive | inactive | inactive | inactive | inactive | inactive | inactive | inactive | inactive | inactive | inactive | inactive | inactive | inactive | inactive | 
13 | Clc1ccc(Cl)c(Cl)c1 | inactive |  | inactive | inactive | inactive | inactive | inactive | inactive | inactive | inactive | inactive | inactive | inactive | inactive | inactive | inactive |  |  | inactive | inactive
14 | CC(C)C1(C)N=C(c2ncccc2C(=O)O)NC1=O (stereo unspecified) | inactive | inactive | inactive | inactive | inactive | inactive | inactive | inactive | inactive | inactive | inactive | inactive | inactive | inactive | inactive | inactive | inactive | inactive | inactive | 
15 | COC(=O)C1(O)c2ccccc2-c2ccccc21 | inactive | inactive | inactive | inactive | inactive | inactive | inactive | inactive | inactive | inactive | inactive | inactive | inactive | inactive | inactive | inactive | inactive | inactive | inactive | 
